Results: the supplement of paper PMC10849652
About 7,900 targets were measured; listed, in parts, are those with a hit and a random draw of the rest. About 0.6% of all pairs of compound and target were hits.

Columns and labels:
Test in all cases: log2 fold change, soluble protein after heating vs DMSO (PISA); higher = thermal stabilisation; K562 cells, 10 uM, 30 min; active = over 0.2 and 3.5 SD of the protein, either way, in both replicates (recomputed)
[1] = compound: C1=CC=C(C=C1)[C@H](COC2=CC3=C(C=C2)NC(=O)N3)NC(=O)C4=CC=CN(C4=O)CC5=CC(=C(C=C5)F)F
How it was run: (§1)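 Quantification of soluble protein used TMTpro 16plex LC-MS/MS, with channel sums equalised. Samples were the supernatant after 21,000xg for 90 min of pooled aliquots from K562 cells (2×10^6 cells/mL) treated with 10 μM compound for 30 min, heated for 3 min over 48°C-58°C, and extracted in PBS with 0.5% NP-40 at 4°C. Values, from duplicates, describe thermal stability against control samples on a log2 fold-change scale.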

[2] = compound: CC1=C(SC2=C1C(=N[C@H](C3=NN=C(N32)C)CC(=O)N)C4=CC=C(C=C4)Cl)C
How it was run: as §1

[3] = compound: CC1=C2C(=CC=C1)N=C(N(C2=O)C3=CC=CC=C3C)CN4C=NC5=C(N=CN=C54)N
How it was run: as §1

[4] = compound: Cc1sc2c(c1C)C(c1ccc(Cl)cc1)=N[C@@H](CC(=O)OC(C)(C)C)c1nnc(C)n1-2
How it was run: as §1

[5] = compound: c1ccc([C@@H]2C[C@H]2NC2CCNCC2)cc1
How it was run: as §1

Measured: log2 fold change

TXNL1 (UniProt O43396)
inactive: [1] 0.005 | [2] 0.051 | [3] 0.056 | [4] -0.01 | [5] 0.015

VWA3B isoform 6 (UniProt Q502W6)
inactive: [1] -0.161 | [2] 0.069 | [3] 0.162 | [4] 0.129 | [5] 0.064

TMEM161A (UniProt Q9NX61)
Chain of UniProt Q9NX61 (Q9NX61 whole entry, looked up): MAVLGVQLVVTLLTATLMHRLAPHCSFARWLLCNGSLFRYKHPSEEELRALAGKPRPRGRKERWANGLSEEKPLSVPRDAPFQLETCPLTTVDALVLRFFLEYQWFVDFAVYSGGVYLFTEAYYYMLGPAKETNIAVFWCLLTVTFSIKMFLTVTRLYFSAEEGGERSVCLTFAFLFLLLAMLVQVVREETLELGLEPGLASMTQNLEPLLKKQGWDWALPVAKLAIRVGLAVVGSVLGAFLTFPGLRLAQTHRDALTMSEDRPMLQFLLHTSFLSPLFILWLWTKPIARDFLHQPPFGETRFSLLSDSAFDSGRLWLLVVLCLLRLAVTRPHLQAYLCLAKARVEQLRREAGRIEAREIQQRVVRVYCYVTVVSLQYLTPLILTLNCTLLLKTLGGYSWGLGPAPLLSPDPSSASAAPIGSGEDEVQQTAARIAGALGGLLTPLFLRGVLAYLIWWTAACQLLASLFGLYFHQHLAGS
inactive: [1] -0.055 | [2] 0.017 | [3] 0.098 | [4] -0.133 | [5] 0.003

XPO5 (UniProt Q9HAV4)
Chain of UniProt Q9HAV4 (Q9HAV4 whole entry, looked up): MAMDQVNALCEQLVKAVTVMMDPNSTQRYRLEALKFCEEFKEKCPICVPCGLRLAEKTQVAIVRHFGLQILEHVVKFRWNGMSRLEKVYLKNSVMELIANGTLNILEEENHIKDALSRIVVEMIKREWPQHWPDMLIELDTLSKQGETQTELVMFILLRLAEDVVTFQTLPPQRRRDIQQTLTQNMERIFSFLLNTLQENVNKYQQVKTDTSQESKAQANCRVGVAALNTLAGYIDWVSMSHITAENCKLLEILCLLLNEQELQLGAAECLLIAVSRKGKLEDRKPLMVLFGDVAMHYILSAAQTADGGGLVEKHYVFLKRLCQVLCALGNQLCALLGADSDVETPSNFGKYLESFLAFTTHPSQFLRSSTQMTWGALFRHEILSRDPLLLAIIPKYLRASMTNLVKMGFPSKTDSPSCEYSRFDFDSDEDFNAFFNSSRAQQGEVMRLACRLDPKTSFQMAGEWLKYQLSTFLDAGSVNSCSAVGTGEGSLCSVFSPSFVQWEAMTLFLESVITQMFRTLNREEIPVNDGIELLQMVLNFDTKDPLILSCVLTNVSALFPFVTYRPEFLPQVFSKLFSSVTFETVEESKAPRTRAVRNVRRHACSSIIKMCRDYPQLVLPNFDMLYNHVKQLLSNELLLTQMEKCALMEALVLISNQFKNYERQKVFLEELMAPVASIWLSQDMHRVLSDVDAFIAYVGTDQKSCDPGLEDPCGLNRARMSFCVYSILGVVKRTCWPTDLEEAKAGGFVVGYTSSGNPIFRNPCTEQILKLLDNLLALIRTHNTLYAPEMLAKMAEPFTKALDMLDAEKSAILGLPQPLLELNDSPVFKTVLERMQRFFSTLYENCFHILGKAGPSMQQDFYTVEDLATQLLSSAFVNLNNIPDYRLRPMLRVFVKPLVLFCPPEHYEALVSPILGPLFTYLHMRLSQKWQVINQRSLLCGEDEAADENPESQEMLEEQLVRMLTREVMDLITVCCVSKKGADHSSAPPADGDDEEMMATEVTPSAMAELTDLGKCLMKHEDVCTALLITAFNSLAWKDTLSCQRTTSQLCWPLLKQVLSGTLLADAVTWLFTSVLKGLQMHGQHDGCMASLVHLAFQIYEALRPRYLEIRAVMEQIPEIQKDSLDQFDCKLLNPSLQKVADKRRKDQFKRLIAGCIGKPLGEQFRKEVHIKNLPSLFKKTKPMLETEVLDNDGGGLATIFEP
inactive: [1] -0.037 | [2] 0.042 | [3] 0.02 | [4] -0.024 | [5] -0.01

VPS39 (UniProt Q96JC1)
inactive: [1] -0.087 | [2] 0.018 | [3] 0.071 | [4] -0.009 | [5] -0.052

USP48 isoform 8 (UniProt Q86UV5)
inactive: [1] -0.073 | [2] 0.106 | [3] 0.191 | [4] -0.012 | [5] 0.119

USP24 (UniProt Q9UPU5)
Chain of UniProt Q9UPU5 (Q9UPU5 whole entry, looked up): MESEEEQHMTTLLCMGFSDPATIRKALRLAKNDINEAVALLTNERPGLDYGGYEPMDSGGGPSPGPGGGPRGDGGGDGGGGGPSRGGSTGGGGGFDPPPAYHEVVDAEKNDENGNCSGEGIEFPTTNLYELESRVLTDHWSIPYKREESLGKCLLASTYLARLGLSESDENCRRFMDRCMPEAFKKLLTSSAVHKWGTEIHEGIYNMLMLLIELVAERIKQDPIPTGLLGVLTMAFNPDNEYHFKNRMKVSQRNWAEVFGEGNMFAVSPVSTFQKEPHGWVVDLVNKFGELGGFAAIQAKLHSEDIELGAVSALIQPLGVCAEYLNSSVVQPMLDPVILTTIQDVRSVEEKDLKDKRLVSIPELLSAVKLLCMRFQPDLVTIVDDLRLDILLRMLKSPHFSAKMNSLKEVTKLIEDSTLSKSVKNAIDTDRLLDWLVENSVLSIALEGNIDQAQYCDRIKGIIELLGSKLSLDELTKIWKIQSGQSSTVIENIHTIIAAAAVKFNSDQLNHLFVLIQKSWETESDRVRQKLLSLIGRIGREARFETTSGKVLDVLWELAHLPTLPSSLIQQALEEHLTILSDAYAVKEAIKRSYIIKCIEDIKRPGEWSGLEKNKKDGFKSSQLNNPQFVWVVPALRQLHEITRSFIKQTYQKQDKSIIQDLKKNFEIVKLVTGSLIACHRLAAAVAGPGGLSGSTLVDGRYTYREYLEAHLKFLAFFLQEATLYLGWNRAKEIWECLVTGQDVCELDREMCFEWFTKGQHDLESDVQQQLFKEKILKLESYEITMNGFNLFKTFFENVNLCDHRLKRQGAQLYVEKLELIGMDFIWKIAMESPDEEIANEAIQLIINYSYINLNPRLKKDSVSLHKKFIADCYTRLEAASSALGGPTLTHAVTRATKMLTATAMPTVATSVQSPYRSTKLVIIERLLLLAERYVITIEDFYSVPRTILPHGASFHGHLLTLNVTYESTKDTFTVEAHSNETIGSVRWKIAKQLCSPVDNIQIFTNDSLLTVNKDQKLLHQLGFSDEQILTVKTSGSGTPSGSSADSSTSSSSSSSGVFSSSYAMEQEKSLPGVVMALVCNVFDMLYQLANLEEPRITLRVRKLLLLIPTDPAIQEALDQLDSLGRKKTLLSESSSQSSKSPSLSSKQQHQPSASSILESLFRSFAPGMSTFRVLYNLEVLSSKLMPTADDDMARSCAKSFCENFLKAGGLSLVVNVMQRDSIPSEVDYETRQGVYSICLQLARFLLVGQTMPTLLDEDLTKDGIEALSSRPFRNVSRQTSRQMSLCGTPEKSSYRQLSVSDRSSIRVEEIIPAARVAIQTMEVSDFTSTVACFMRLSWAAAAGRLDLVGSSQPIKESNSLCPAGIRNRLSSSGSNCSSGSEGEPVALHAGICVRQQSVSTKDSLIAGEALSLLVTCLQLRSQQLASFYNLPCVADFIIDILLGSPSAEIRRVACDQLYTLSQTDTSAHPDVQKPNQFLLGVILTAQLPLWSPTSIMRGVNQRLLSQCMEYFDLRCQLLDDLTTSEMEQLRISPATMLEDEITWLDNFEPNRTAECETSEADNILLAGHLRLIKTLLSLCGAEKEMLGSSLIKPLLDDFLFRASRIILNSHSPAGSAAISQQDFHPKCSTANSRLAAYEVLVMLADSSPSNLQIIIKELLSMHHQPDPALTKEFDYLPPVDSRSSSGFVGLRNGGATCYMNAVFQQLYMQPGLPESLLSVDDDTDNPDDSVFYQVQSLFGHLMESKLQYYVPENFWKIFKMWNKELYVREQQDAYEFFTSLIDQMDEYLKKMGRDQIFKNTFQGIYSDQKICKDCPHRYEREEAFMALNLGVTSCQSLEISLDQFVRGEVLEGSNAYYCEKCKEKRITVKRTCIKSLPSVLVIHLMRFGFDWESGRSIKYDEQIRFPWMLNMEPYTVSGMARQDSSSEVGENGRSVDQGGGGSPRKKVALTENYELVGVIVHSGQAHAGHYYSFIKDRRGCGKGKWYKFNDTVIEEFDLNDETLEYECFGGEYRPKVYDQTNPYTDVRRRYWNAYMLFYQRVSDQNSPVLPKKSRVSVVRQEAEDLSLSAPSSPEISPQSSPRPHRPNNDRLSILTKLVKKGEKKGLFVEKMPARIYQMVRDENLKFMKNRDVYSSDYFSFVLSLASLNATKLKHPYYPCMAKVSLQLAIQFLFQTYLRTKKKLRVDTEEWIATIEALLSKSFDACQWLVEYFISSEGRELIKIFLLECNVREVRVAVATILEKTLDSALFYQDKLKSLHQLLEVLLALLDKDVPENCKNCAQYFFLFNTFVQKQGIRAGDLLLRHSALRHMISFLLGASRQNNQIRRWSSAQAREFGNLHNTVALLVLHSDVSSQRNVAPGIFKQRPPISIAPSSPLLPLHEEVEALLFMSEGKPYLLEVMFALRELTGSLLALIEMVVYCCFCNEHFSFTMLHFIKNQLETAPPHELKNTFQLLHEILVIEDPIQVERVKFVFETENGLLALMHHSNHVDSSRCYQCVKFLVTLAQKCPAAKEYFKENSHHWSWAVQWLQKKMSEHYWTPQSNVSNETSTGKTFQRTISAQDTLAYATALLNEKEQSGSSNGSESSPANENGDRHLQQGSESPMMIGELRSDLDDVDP
inactive: [1] 0.114 | [2] 0.02 | [3] 0.105 | [4] -0.198 | [5] -0.033

TMEM87B (UniProt Q96K49)
Chain of UniProt Q96K49 (Q96K49 whole entry, looked up): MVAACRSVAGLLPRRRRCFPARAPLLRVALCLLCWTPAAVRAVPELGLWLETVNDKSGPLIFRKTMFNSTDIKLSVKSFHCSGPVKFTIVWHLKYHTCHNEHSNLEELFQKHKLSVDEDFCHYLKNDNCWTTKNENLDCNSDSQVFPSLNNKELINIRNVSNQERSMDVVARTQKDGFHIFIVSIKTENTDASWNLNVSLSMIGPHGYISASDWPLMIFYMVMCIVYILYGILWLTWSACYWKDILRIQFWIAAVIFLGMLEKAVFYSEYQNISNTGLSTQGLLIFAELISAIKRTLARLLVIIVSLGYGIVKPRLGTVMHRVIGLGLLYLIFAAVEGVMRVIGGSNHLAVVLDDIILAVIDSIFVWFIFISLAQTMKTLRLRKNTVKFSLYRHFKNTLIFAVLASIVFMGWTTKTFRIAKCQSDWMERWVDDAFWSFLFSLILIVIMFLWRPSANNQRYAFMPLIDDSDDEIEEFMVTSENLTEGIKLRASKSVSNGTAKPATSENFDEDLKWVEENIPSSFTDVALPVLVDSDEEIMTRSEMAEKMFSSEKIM
inactive: [1] 0.04 | [2] 0.083 | [3] -0.031 | [4] -0.036 | [5] 0.012

TTC4 (UniProt O95801)
inactive: [1] -0.089 | [2] -0.008 | [3] 0.099 | [4] 0.022 | [5] -0.029
